{
  "source": "PubChem BioAssay (NCATS)",
  "note": "Inconclusive results are not listed. Active and inactive are the calls of the source. Calls follow the shape of the dose curve; as a rule, active = well fitted cell-killing curve with a large enough effect; inconclusive = small, poorly fitted or top-dose-only effect; inactive = no such curve, though single readings can be large or run the other way. % is scaled to controls: 0 for no effect and ±100 for the full control effect; potency is read from the fitted curve at half-maximal effect.",
  "data": [
    {"assay": "qHTS of pediatric cancer cell lines to identify multiple opportunities for drug repurposing: Primary screen for Saos-2 cells (AID 1347097); also: nearly all actives have a fitted effect of over 40% in size", "conditions": "Saos-2 viability, CellTiter-Glo ATP luminescence, 48 h; series mostly up to 46 µM; activity change, negative = cytotoxic: at the top concentration", "method_in_brief": "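Cells seeded at 500-1,000 cells/well in growth media, rested 5 hours at 37 degrees C, 5% CO2, then dosed; MIPE compounds at 11-point (from 0.78 nM) and NPC at 8-point (from 0.59 nM) final concentrations. Viability by CellTiter-Glo luminescence after 48 hours.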", "values": [
      {"molecule": "Cc1cc(C(=O)NOCCO)c(Nc2ccc(I)cc2F)n(C)c1=O", "activity change, negative = cytotoxic": "-11% (inactive)"},
      {"molecule": "Nc1nc(=O)n([C@H]2C[C@H](O)[C@@H](CO)O2)cc1F", "activity change, negative = cytotoxic": "-11.7% (inactive)"},
      {"molecule": "C[C@H]1[C@@H](OC(=O)CCC(=O)O)O[C@@H]2O[C@@]3(C)CC[C@@H]4[C@H](C)CC[C@@H]1[C@@]24OO3", "activity change, negative = cytotoxic": "8.9% (inactive)"},
      {"molecule": "Cc1cnc(Nc2ccc(CN3CCOCC3)cc2)nc1Nc1cccc(S(=O)(=O)NC(C)(C)C)c1", "Potency": "3.72 µM (active)"},
      {"molecule": "OC[C@@H](O)[C@@H](O)[C@H](O)[C@@H](O)CO", "activity change, negative = cytotoxic": "39.4% (inactive)"},
      {"molecule": "CC(C)c1cc(C(C)C)c(CC(=O)NS(=O)(=O)Oc2c(C(C)C)cccc2C(C)C)c(C(C)C)c1", "Potency": "18.7 µM (active)"},
      {"molecule": "C=C(C)[C@@H]1CC[C@]2(C(=O)O)CC[C@]3(C)[C@H](CC[C@@H]4[C@@]5(C)CC[C@H](O)C(C)(C)[C@@H]5CC[C@]43C)[C@@H]12", "Potency": "18.7 µM (active)"},
      {"molecule": "CC(C)C[C@H](NC(=O)[C@@H](NC(=O)c1cccc(-c2ccccc2)n1)[C@@H](C)O)B(O)O", "Potency": "5.9 µM (active)"},
      {"molecule": "C[N+](C)([O-])CCNc1ccc(NCC[N+](C)(C)[O-])c2c1C(=O)c1c(O)ccc(O)c1C2=O", "activity change, negative = cytotoxic": "-1.27% (inactive)"},
      {"molecule": "CC(C)(O)CC[C@@H](O)[C@](C)(O)[C@H]1CC[C@@]2(O)C3=CC(=O)[C@@H]4C[C@@H](O)[C@@H](O)C[C@]4(C)[C@@H]3CC[C@]12C", "activity change, negative = cytotoxic": "-23.8% (inactive)"},
      {"molecule": "CCS(=O)(=O)Nc1ccc2[nH]c(O)c(C(=Nc3ccc(CN4CCCCC4)cc3)c3ccccc3)c2c1", "Potency": "0.662 µM (active)"},
      {"molecule": "c1coc(CNc2ncnc3nc[nH]c23)c1", "activity change, negative = cytotoxic": "3.04% (inactive)"},
      {"molecule": "CCCCOc1ccc(C(=O)Nc2ccc(F)cc2F)cc1", "activity change, negative = cytotoxic": "-8.15% (inactive)"},
      {"molecule": "CCOc1cc2c(c(F)c1OCC)C(=N)N(CC(=O)c1cc(N3CCOCC3)c(OC)c(C(C)(C)C)c1)C2", "Potency": "14.8 µM (active)"},
      {"molecule": "CC[C@H]1OC(=O)[C@H](C)[C@@H](O[C@H]2C[C@@](C)(OC)[C@@H](O)[C@H](C)O2)[C@H](C)[C@@H](O[C@@H]2O[C@@H](C)C[C@H](N(C)C)[C@@H]2O)[C@](C)(O)C[C@@H](C)C(=O)[C@H](C)[C@@H](O)[C@]1(C)O", "activity change, negative = cytotoxic": "-9.86% (inactive)"},
      {"molecule": "CC(Cc1ccc(O)c(O)c1)(NN)C(=O)O", "note": "(configuration not stated)", "activity change, negative = cytotoxic": "-20.7% (inactive)"},
      {"molecule": "Cc1ccc2nc(NCCN)c3ncc(C)n3c2c1", "Potency": "14.8 µM (active)"},
      {"molecule": "CC(=O)O[C@H]1C[C@@H]2CC[C@H]3[C@H]4C[C@H]([N+]5(C)CCCCC5)[C@@H](OC(C)=O)[C@@]4(C)CC[C@@H]3[C@@]2(C)C[C@H]1N1CCCCC1", "activity change, negative = cytotoxic": "40.2% (inactive)"},
      {"molecule": "CC(C)(O)[C@H]1CC[C@@](C)([C@H]2[C@@H](O)C[C@@]3(C)[C@@H]4C[C@H](O[C@@H]5O[C@H](CO)[C@@H](O)[C@H](O)[C@@H]5O)[C@H]5C(C)(C)[C@@H](O[C@@H]6OC[C@@H](O)[C@H](O)[C@@H]6O)CC[C@@]56C[C@@]46CC[C@]23C)O1", "activity change, negative = cytotoxic": "3.46% (inactive)"},
      {"molecule": "Cn1cnc2c(F)c(Nc3ccc(Br)cc3F)c(C(=O)NOCCO)cc21", "activity change, negative = cytotoxic": "-11.7% (inactive)"},
      {"molecule": "O=S(=O)(O)CCSSCCS(=O)(=O)O", "activity change, negative = cytotoxic": "19.3% (inactive)"},
      {"molecule": "CON=C(C(=O)N[C@@H]1C(=O)N2C(C(=O)O)=C(CSC(=O)c3ccco3)CS[C@H]12)c1csc(N)n1", "activity change, negative = cytotoxic": "-19.7% (inactive)"},
      {"molecule": "C[C@@]12C[C@@]3(O)O[C@@H](O1)[C@]1(COC(=O)c4ccccc4)[C@@H]3C[C@@]12O[C@@H]1O[C@H](CO)[C@@H](O)[C@H](O)[C@@H]1O", "activity change, negative = cytotoxic": "6.35% (inactive)"},
      {"molecule": "CC(=O)C1=C(O)C=C2Oc3c(C(C)=O)c(O)c(C)c(O)c3C2(C)C1=O", "note": "(configuration not stated)", "Potency": "1.48 µM (active)"},
      {"molecule": "C[C@]12C=CC(=O)N[C@@H]1CC[C@H]1[C@H]3CC[C@@H](C(=O)Nc4cc(C(F)(F)F)ccc4C(F)(F)F)[C@@]3(C)CC[C@@H]12", "Potency": "16.6 µM (active)"}
    ]},
    {"assay": "qHTS of pediatric cancer cell lines to identify multiple opportunities for drug repurposing: Primary screen for SK-N-SH cells (AID 1347098); also: nearly all actives have a fitted effect of over 65% in size;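 as to activity change, negative = cytotoxic: DMSO served as neutral control and bortezomib at 2.3 µM as positive control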", "conditions": "SK-N-SH viability, CellTiter-Glo luminescence, 48 h; series mostly up to 57 µM; activity change, negative = cytotoxic: at the top concentration", "method_in_brief": "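Cells (500-1,000/well) rested 5 h, then received compounds for 48 h; metabolically active cells were measured by CellTiter-Glo luminescence. Final concentrations spanned up to 46 µM (MIPE, 11-point) or 0.59 nM-46 µM (NPC, 8-point) in primary screens, 11-point in follow-ups.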", "values": [
      {"molecule": "Cc1cc(C(=O)NOCCO)c(Nc2ccc(I)cc2F)n(C)c1=O", "Potency": "2.15 µM (active)"},
      {"molecule": "O=C(Nc1nnc(-c2ccco2)o1)c1cc(-c2ccccc2)nc2ccccc12", "Potency": "30.4 µM (active)"},
      {"molecule": "Nc1nc(=O)n([C@H]2C[C@H](O)[C@@H](CO)O2)cc1F", "activity change, negative = cytotoxic": "-4.92% (inactive)"},
      {"molecule": "C[C@H]1[C@@H](OC(=O)CCC(=O)O)O[C@@H]2O[C@@]3(C)CC[C@@H]4[C@H](C)CC[C@@H]1[C@@]24OO3", "Potency": "13.6 µM (active)"},
      {"molecule": "Cc1cnc(Nc2ccc(CN3CCOCC3)cc2)nc1Nc1cccc(S(=O)(=O)NC(C)(C)C)c1", "Potency": "3.04 µM (active)"},
      {"molecule": "OC[C@@H](O)[C@@H](O)[C@H](O)[C@@H](O)CO", "activity change, negative = cytotoxic": "23.8% (inactive)"},
      {"molecule": "CC(C)c1cc(C(C)C)c(CC(=O)NS(=O)(=O)Oc2c(C(C)C)cccc2C(C)C)c(C(C)C)c1", "activity change, negative = cytotoxic": "13.6% (inactive)"},
      {"molecule": "COC(=O)[C@@H]1[C@H]2C[C@@H]3c4[nH]c5ccccc5c4CCN3C[C@@H]2CC[C@@H]1O", "activity change, negative = cytotoxic": "21.3% (inactive)"},
      {"molecule": "C=C(C)[C@@H]1CC[C@]2(C(=O)O)CC[C@]3(C)[C@H](CC[C@@H]4[C@@]5(C)CC[C@H](O)C(C)(C)[C@@H]5CC[C@]43C)[C@@H]12", "activity change, negative = cytotoxic": "12.1% (inactive)"},
      {"molecule": "CC(C)C[C@H](NC(=O)[C@@H](NC(=O)c1cccc(-c2ccccc2)n1)[C@@H](C)O)B(O)O", "Potency": "0.0607 µM (active)"},
      {"molecule": "CCN(C(=O)c1c(O)c2c(Cl)cccc2n(C)c1=O)c1ccccc1", "activity change, negative = cytotoxic": "-5.18% (inactive)"},
      {"molecule": "CCS(=O)(=O)Nc1ccc2[nH]c(O)c(C(=Nc3ccc(CN4CCCCC4)cc3)c3ccccc3)c2c1", "Potency": "1.21 µM (active)"},
      {"molecule": "c1coc(CNc2ncnc3nc[nH]c23)c1", "activity change, negative = cytotoxic": "14.1% (inactive)"},
      {"molecule": "CC[C@H]1OC(=O)[C@H](C)[C@@H](O[C@H]2C[C@@](C)(OC)[C@@H](O)[C@H](C)O2)[C@H](C)[C@@H](O[C@@H]2O[C@@H](C)C[C@H](N(C)C)[C@@H]2O)[C@](C)(O)C[C@@H](C)C(=O)[C@H](C)[C@@H](O)[C@]1(C)O", "activity change, negative = cytotoxic": "13.2% (inactive)"},
      {"molecule": "CC(Cc1ccc(O)c(O)c1)(NN)C(=O)O", "note": "(configuration not stated)", "activity change, negative = cytotoxic": "11.6% (inactive)"},
      {"molecule": "CCNC(=O)c1cc2c(-c3cc(OCCN4CCCC4)c(Cl)cc3Cl)nc(N)nc2s1", "Potency": "3.04 µM (active)"},
      {"molecule": "Cc1ccc2nc(NCCN)c3ncc(C)n3c2c1", "Potency": "6.81 µM (active)"},
      {"molecule": "CC(=O)O[C@H]1C[C@@H]2CC[C@H]3[C@H]4C[C@H]([N+]5(C)CCCCC5)[C@@H](OC(C)=O)[C@@]4(C)CC[C@@H]3[C@@]2(C)C[C@H]1N1CCCCC1", "activity change, negative = cytotoxic": "-21.8% (inactive)"},
      {"molecule": "CC(C)(O)[C@H]1CC[C@@](C)([C@H]2[C@@H](O)C[C@@]3(C)[C@@H]4C[C@H](O[C@@H]5O[C@H](CO)[C@@H](O)[C@H](O)[C@@H]5O)[C@H]5C(C)(C)[C@@H](O[C@@H]6OC[C@@H](O)[C@H](O)[C@@H]6O)CC[C@@]56C[C@@]46CC[C@]23C)O1", "activity change, negative = cytotoxic": "19.5% (inactive)"},
      {"molecule": "O=C(Nc1ccc(Oc2ccnc3[nH]ccc23)c(F)c1)c1cccn(-c2ccc(F)cc2)c1=O", "activity change, negative = cytotoxic": "7.12% (inactive)"},
      {"molecule": "CC(C(C)N1CC(=O)NC(=O)C1)N1CC(=O)NC(=O)C1", "note": "(configuration not stated)", "activity change, negative = cytotoxic": "-14.7% (inactive)"},
      {"molecule": "Cc1cnc(NC(=O)Nc2cc(Br)c(C)cc2OC[C@@H]2CNCCO2)cn1", "activity change, negative = cytotoxic": "-4.92% (inactive)"},
      {"molecule": "CON=C(C(=O)N[C@@H]1C(=O)N2C(C(=O)O)=C(CSC(=O)c3ccco3)CS[C@H]12)c1csc(N)n1", "Potency": "13.6 µM (active)"},
      {"molecule": "C[C@@]12C[C@@]3(O)O[C@@H](O1)[C@]1(COC(=O)c4ccccc4)[C@@H]3C[C@@]12O[C@@H]1O[C@H](CO)[C@@H](O)[C@H](O)[C@@H]1O", "activity change, negative = cytotoxic": "16.3% (inactive)"},
      {"molecule": "CC(=O)C1=C(O)C=C2Oc3c(C(C)=O)c(O)c(C)c(O)c3C2(C)C1=O", "note": "(configuration not stated)", "activity change, negative = cytotoxic": "-7.55% (inactive)"},
      {"molecule": "C[C@]12C=CC(=O)N[C@@H]1CC[C@H]1[C@H]3CC[C@@H](C(=O)Nc4cc(C(F)(F)F)ccc4C(F)(F)F)[C@@]3(C)CC[C@@H]12", "activity change, negative = cytotoxic": "44.9% (inactive)"},
      {"molecule": "CC(=O)O[C@@]12CO[C@H]1C[C@H](O)[C@@]1(C)C(=O)[C@H](O)C3=C(C)[C@@H](OC(=O)C(O)[C@@H](NC(=O)OC(C)(C)C)c4ccccc4)C[C@@](O)([C@@H](OC(=O)c4ccccc4)[C@@H]21)C3(C)C", "note": "(some centres not stated)", "activity change, negative = cytotoxic": "-15.5% (inactive)"}
    ]}
  ]
}
